Test results as given in PubChem BioAssay (NCATS).
Inconclusive results are not listed. Active and inactive are the calls of the source. Calls come from the whole dose curve; as a rule, active = well fitted cell-killing curve with a large enough effect; inconclusive = small, poorly fitted or top-dose-only effect, or effect the other way; inactive = flat fitted curve, though single readings scatter.

Columns and labels:
Assay in all cases: Primary qHTS to identify gynecologic anti-cancer compounds using libraries of approved drugs and bioactive compounds (AID 1345084); note: nearly all actives have a fitted effect of over 55% in size
C33A = details: Gynecologic cancer cell panel viability, ATPlite luminescence, 48 h; series mostly up to 57.5 µM
How it was run: (§1)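 Measured: luminescence after ATPlite addition (15 min, RT). Exposure: 48 h, 37 C, 5% CO2.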

CAOV3 = details: Gynecologic cancer cell panel viability, ATPlite luminescence, 48 h; series mostly up to 57.5 µM
How it was run: as §1

CASKI = details: Gynecologic cancer cell panel viability, ATPlite luminescence, 48 h; series mostly up to 57.5 µM
How it was run: as §1

Es-2 = details: Gynecologic cancer cell panel viability, ATPlite luminescence, 48 h; series mostly up to 57.5 µM
How it was run: as §1

HeLa = details: Gynecologic cancer cell panel viability, ATPlite luminescence, 48 h; series mostly up to 57.5 µM
How it was run: as §1

Hek293T = details: Gynecologic cancer cell panel viability, ATPlite luminescence, 48 h, control line for the selectivity index; series mostly up to 57.5 µM
How it was run: as §1

JEG-3 = details: Gynecologic cancer cell panel viability, ATPlite luminescence, 48 h; series mostly up to 57.5 µM
How it was run: as §1

OV90 = details: Gynecologic cancer cell panel viability, ATPlite luminescence, 48 h; series mostly up to 57.5 µM
How it was run: as §1

PA-1 = details: Gynecologic cancer cell panel viability, ATPlite luminescence, 48 h; series mostly up to 57.5 µM
How it was run: as §1

Tov-21-G = details: Gynecologic cancer cell panel viability, ATPlite luminescence, 48 h; series mostly up to 57.5 µM
How it was run: as §1

Tov112D = details: Gynecologic cancer cell panel viability, ATPlite luminescence, 48 h; series mostly up to 57.5 µM
How it was run: as §1

SKOV3 = details: Gynecologic cancer cell panel viability, ATPlite luminescence, 48 h; series mostly up to 57.5 µM
How it was run: as §1
% is set by controls: 0 for no effect and ±100 for the full control effect.

CC1(C)CC[C@]2(C(=O)O[C@@H]3O[C@H](CO)[C@@H](O)[C@H](O)[C@H]3O)CC[C@]3(C)C(=CCC4[C@@]5(C)C[C@@H](O)[C@H](O)C(C)(C)C5CC[C@]43C)C2[C@@H]1O (stereo partly drawn)
inactive: Potency (C33A) | Potency (CAOV3) | Potency (CASKI) | Potency (Es-2) | Potency (HeLa) | Potency (Hek293T) | Potency (JEG-3) | Potency (OV90) | Potency (PA-1) | Potency (Tov-21-G) | Potency (Tov112D)

Cc1nc(C)c(-c2ccc(C3CCC(CC(=O)O)CC3)cc2)nc1C(N)=O (stereo not drawn)
inactive: Potency (C33A) | Potency (CAOV3) | Potency (CASKI) | Potency (Es-2) | Potency (HeLa) | Potency (Hek293T) | Potency (JEG-3) | Potency (OV90) | Potency (PA-1) | Potency (Tov-21-G) | Potency (Tov112D)

Clc1cc2c(NC3CCCC3)nnc(-c3ccncc3)c2cc1Cl
inactive: Potency (C33A) | Potency (CAOV3) | Potency (CASKI) | Potency (Es-2) | Potency (HeLa) | Potency (Hek293T) | Potency (JEG-3) | Potency (OV90) | Potency (PA-1) | Potency (Tov-21-G) | Potency (Tov112D)

CCCOc1ccc(-c2nc(OC)c3ccccc3n2)cc1
inactive: Potency (C33A) | Potency (CAOV3) | Potency (CASKI) | Potency (Es-2) | Potency (HeLa) | Potency (Hek293T) | Potency (JEG-3) | Potency (OV90) | Potency (PA-1) | Potency (Tov-21-G) | Potency (Tov112D)

CC/C=C/CC1=C(CCCCC(CCC(=O)O)OC(C)=O)CCC1=O (stereo not drawn)
inactive: Potency (C33A) | Potency (CAOV3) | Potency (CASKI) | Potency (Es-2) | Potency (HeLa) | Potency (Hek293T) | Potency (JEG-3) | Potency (OV90) | Potency (PA-1) | Potency (Tov-21-G) | Potency (Tov112D)

COc1ccc([C@@H]2OC[C@H]3[C@@H]2CO[C@@H]3c2ccc(OC3OC(CO)C(O)C(O)C3O)c(OC)c2)cc1OC (stereo partly drawn)
inactive: Potency (C33A) | Potency (CAOV3) | Potency (CASKI) | Potency (Es-2) | Potency (HeLa) | Potency (Hek293T) | Potency (JEG-3) | Potency (OV90) | Potency (PA-1) | Potency (Tov-21-G) | Potency (Tov112D)

Cc1ccc(S(=O)(=O)Nc2ccccc2N2CCCCC2)s1
inactive: Potency (C33A) | Potency (CAOV3) | Potency (CASKI) | Potency (Es-2) | Potency (HeLa) | Potency (Hek293T) | Potency (JEG-3) | Potency (OV90) | Potency (PA-1) | Potency (Tov-21-G) | Potency (Tov112D)

CC(CCC1(O)OC2CC3C4CCC5CC(O[C@@H]6O[C@H](CO)[C@@H](O)[C@H](O)[C@H]6O[C@@H]6O[C@@H](C)[C@H](O)[C@@H](O)[C@H]6O)C(O)CC5(C)C4CCC3(C)C2C1C)CO[C@@H]1O[C@H](CO)[C@@H](O)[C@H](O)[C@H]1O (stereo partly drawn)
inactive: activity change, negative = cytotoxicity (C33A) 3.88% [at 11.6 µM] | activity change, negative = cytotoxicity (CAOV3) -13.8% [at 11.6 µM] | activity change, negative = cytotoxicity (CASKI) -0.222% [at 11.6 µM] | activity change, negative = cytotoxicity (Es-2) -3.1% [at 11.6 µM] | activity change, negative = cytotoxicity (HeLa) 3.09% [at 11.6 µM] | activity change, negative = cytotoxicity (Hek293T) 17.8% [at 11.6 µM] | activity change, negative = cytotoxicity (JEG-3) -0.873% [at 11.6 µM] | activity change, negative = cytotoxicity (OV90) 22.7% [at 11.6 µM] | activity change, negative = cytotoxicity (SKOV3) 3.64% [at 11.6 µM] | activity change, negative = cytotoxicity (Tov-21-G) 6.58% [at 11.6 µM] | activity change, negative = cytotoxicity (Tov112D) 18.3% [at 11.6 µM]

COC(=O)C1=C2Nc3ccccc3C23CCN2CCCC(C(C)O)(C1)C23 (stereo not drawn)
inactive: Potency (C33A) | Potency (CAOV3) | Potency (CASKI) | Potency (Es-2) | Potency (HeLa) | Potency (Hek293T) | Potency (JEG-3) | Potency (OV90) | Potency (PA-1) | Potency (Tov-21-G) | Potency (Tov112D)

CCOc1ccc(NC(=S)N2CCC(C(O)(c3ccccc3)c3ccccc3)CC2)cc1
inactive: Potency (C33A) | Potency (CAOV3) | Potency (CASKI) | Potency (Es-2) | Potency (HeLa) | Potency (Hek293T) | Potency (JEG-3) | Potency (OV90) | Potency (PA-1) | Potency (Tov-21-G) | Potency (Tov112D)

C=C1[C@@H]2CC[C@@H]3[C@@](CCC4C(C(=O)O)(C(=O)O)C[C@@H](O[C@@H]5O[C@H](CO)[C@@H](O)[C@H](O)[C@H]5OC(=O)CC(C)C)C[C@]43C)(C2)[C@H]1O (stereo partly drawn)
inactive: Potency (C33A) | Potency (CAOV3) | Potency (CASKI) | Potency (Es-2) | Potency (HeLa) | Potency (Hek293T) | Potency (JEG-3) | Potency (OV90) | Potency (SKOV3) | Potency (Tov-21-G) | Potency (Tov112D)

CC(C)c1nnc(-c2ccc(-c3ccccc3)nc2)n1-c1cccc2nonc12
inactive: Potency (C33A) | Potency (CAOV3) | Potency (CASKI) | Potency (Es-2) | Potency (HeLa) | Potency (Hek293T) | Potency (JEG-3) | Potency (OV90) | Potency (PA-1) | Potency (Tov112D)

CC1=CCC(C(C)(C)O[C@@H]2O[C@H](CO[C@@H]3O[C@@H](C)[C@H](O)[C@@H](O)[C@H]3O)[C@@H](O)[C@H](O)[C@H]2O)CC1 (stereo partly drawn)
inactive: Potency (C33A) | Potency (CAOV3) | Potency (CASKI) | Potency (Es-2) | Potency (HeLa) | Potency (Hek293T) | Potency (JEG-3) | Potency (OV90) | Potency (PA-1) | Potency (Tov-21-G) | Potency (Tov112D)

C[C@@H]1CCC2C(C)(C)[C@H](O)CC[C@]2(C)[C@@]12Cc1c(O)cc3c(c1O2)CN([C@@H](CCC(=O)O)C(=O)O)C3=O (stereo partly drawn)
inactive: Potency (C33A) | Potency (CAOV3) | Potency (CASKI) | Potency (Es-2) | Potency (HeLa) | Potency (Hek293T) | Potency (JEG-3) | Potency (OV90) | Potency (SKOV3) | Potency (Tov-21-G) | Potency (Tov112D)

Cc1cc(C(=O)Nc2cccc(C(=O)Nc3cccc(C(F)(F)F)c3)c2)on1
inactive: Potency (C33A) | Potency (CAOV3) | Potency (CASKI) | Potency (Es-2) | Potency (HeLa) | Potency (Hek293T) | Potency (JEG-3) | Potency (OV90) | Potency (PA-1) | Potency (Tov112D)
